According to paper PMC4336329 (PLoS ONE, 2015):
Among all 310,000 compounds or so, about 14,000 (4.5%) showed an effect of 50% or more. Effects have a minus sign here. Only a selection was taken, and strong results are over-represented in it overall.

Target: human ether-à-go-go-related gene (hERG) potassium channel (human, UniProt Q12809)
Assay: primary screen, population patch clamp on CHO cells stably expressing hERG; higher = less effect of the substance
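Also: peak tail current of the secondary pulse compared with the same well before compound.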

human ether-à-go-go-related gene (hERG) potassium channel, sequence (Q12809 whole entry, looked up): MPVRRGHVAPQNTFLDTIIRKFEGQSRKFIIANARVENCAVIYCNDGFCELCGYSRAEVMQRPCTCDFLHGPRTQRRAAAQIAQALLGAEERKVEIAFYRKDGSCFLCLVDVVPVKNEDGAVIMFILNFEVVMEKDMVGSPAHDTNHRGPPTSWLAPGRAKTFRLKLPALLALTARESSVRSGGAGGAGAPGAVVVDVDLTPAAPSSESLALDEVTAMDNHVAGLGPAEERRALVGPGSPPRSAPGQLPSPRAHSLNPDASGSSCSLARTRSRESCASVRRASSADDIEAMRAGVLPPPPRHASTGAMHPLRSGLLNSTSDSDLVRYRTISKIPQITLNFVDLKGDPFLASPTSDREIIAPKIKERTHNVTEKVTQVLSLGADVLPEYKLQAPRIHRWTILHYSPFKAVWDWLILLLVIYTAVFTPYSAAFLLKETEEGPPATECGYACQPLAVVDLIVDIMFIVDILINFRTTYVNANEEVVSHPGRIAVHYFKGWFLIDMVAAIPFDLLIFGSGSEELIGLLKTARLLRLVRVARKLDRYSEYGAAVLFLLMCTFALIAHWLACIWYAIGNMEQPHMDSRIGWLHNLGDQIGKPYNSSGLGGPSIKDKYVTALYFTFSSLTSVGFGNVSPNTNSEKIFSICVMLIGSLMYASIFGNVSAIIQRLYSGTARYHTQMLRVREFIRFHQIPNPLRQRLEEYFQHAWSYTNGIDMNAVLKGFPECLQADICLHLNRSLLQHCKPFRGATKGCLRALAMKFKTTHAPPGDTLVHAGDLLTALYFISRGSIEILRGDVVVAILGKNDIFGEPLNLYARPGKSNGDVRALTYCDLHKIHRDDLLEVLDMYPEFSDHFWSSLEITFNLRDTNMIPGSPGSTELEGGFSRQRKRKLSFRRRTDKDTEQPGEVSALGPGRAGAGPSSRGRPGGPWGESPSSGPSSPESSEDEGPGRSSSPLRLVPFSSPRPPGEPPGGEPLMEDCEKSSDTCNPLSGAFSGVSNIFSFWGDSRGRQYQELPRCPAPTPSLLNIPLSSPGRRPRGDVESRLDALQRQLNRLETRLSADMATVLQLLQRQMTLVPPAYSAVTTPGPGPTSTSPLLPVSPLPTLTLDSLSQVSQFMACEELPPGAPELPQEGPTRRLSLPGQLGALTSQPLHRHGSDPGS

Row | Compound | hERG current change (%, negative = inhibition) at 10uM [%]
1 | O=S(N1CCCCC1)C12CC3CC(CC(C3)C1)C2 (stereo not drawn) | -6.95
2 | Cc1cccc(NC(=O)COC(=O)Cc2cccc(C(F)(F)F)c2)c1C | 22.8
3 | COc1ccccc1-n1c(SCC(=O)Nc2cccc3ccccc23)nc(O)cc1=O | 5.56
4 | CC(=O)c1cccc(NC(=O)c2ccco2)c1 | 7.09
5 | COc1ccc2[nH]c(CN3CCN(CC(C)C)C(CCO)C3)c(C)c2c1 (stereo not drawn) | 5.18
6 | Clc1ccccc1Nc1nc2ccccc2o1 | 10.5
7 | CCCCCCCNC(=O)C1(CC2CC(c3ccccc3)=NO2)CCNCC1 (stereo not drawn) | -58.8
8 | COc1cc(OC)c(OC)cc1CNCCc1cccc(F)c1.O=C(O)C(=O)O | -15.2
9 | O=S(=O)(Nc1ccc(S(=O)(=O)N2CCCC2)cc1)c1ccccc1Br | 3.27
10 | CS(=O)(=O)Nc1cccc(C2=NN(C(=O)c3ccco3)C(c3cccs3)C2)c1 (stereo not drawn) | -59
11 | C/C(CC(=O)Nc1ccc2c(c1)OCCO2)=N\NC(=O)Cc1ccccc1 | -9.4
12 | O=C(NC1CCCCC1)C1CC=CCC1C(=O)OCC(Cl)=C(Cl)Cl (stereo not drawn) | -20.7
13 | O=C1CCCc2c1cc(C(=O)O)c(=O)n2-c1ccccc1 | 13.9
14 | Cc1ccc(SCc2cn3cccnc3n2)cc1 | 11.1
15 | COc1cccc(NC(C)=[N+](C)CCNS(=O)(=O)c2ccc(Cl)cc2)c1.[I-] | -64.4
16 | Cc1cc(-c2ccc(C)c(S(=O)(=O)N3CCN(c4ccc(F)cc4)CC3)c2)on1 | -8.14
17 | COc1ccc(C(CNC(=O)c2ccc(C)c(S(=O)(=O)Nc3ccccc3OC)c2)N2CCCC2)cc1 (stereo not drawn) | -66.2
18 | O=C([O-])c1cc(-c2ccccc2)cc(-c2ccccc2)[n+]1Cc1ccccc1 | -10.1
19 | N#CCSc1nc(-c2ccccc2)nc2ccccc12 | 7.83

Row | Compound | hERG current change (%, negative = inhibition) at 10uM [%]
20 | CC(=O)N1CCCc2cc(S(=O)(=O)N3CCCC(C(=O)N4CCN(c5ccccc5)CC4)C3)ccc21 (stereo not drawn) | -21.3
21 | Cc1noc(C)c1S(=O)(=O)NCc1ccc(CN(C)C)cc1.Cl | 6.09
22 | Cc1ccc(-c2nc3ccc(NS(=O)(=O)c4ccccc4)cc3[nH]2)o1 | -47.3
23 | O=C1C2C3C=CC(C3)C2C(=O)N1c1ccc(-c2nc3ccccc3c(=O)o2)cc1 (stereo not drawn) | 19.6
24 | Br.CCCCCCCCCCn1ccc(=N)cc1 | -72.9
25 | COc1ccc(/C=C/C(=O)c2ccc(O)cc2)cc1CN1CCOCC1 | -11.3
26 | Cc1cc(/C=C(/C#N)c2nc3ccccc3[nH]2)c(C)n1-c1ccccc1C(=O)O | 15.8
27 | CCOC(=O)c1ccc(-c2ccc3c(c2)CCC3)nc1C | 12.6
28 | CCOC(=O)N1CCC(NC(=O)C2CCCN(C(=O)N3CCOc4ccccc43)C2)CC1 (stereo not drawn) | 3.21
29 | CCOC(=O)CC(=O)CSc1nc2c(sc(=S)n2-c2ccc(C)c(C)c2)c(=O)[nH]1 | -10.7
30 | Cc1cccc(-n2c(SCC(N)=O)nnc2-c2ccco2)c1 | -1.07
31 | C/C(=N/NC(=O)c1ccc(Br)o1)c1cccc(NC(=O)c2ccc(C)o2)c1 | -67.6
32 | CCOC(=O)N1CCN(C(=O)C(NC(=O)c2ccc(CC)cc2)C(C)C)CC1 (stereo not drawn) | -19.5
33 | CCCn1c2c(c(O)c(C(=O)NC)c1=O)CCCC2 | -6.66
34 | Cc1ccc(NC(=O)CN(C)CC(=O)Nc2sc3c(c2C(N)=O)CCC3)cc1 | -55.5
35 | CCOC(=O)C1(Cc2ccc(OC)cc2)CCN(C(=O)c2cncs2)CC1 | -17.6
36 | CSc1nsc(SCC(=O)Nc2ccc(OC(C)=O)cc2)n1 | 4.1
37 | COc1ccc(C(CNC(=O)c2ccc(OCc3ccccc3)cc2)N2CCOCC2)cc1 (stereo not drawn) | -18.1
38 | O=C(CNC(=O)c1ccc(-c2ccccc2)cc1)Nc1ccc(S(=O)(=O)Nc2ncccn2)cc1 | 4.04

Row | Compound | hERG current change (%, negative = inhibition) at 10uM [%]
39 | CSc1nsc(SC)c1NC(=O)N1CCCC1 | -13.1
40 | O=C(O)/C=C\C(=O)O.c1ccc(C(OCCN2CCN(c3ncccn3)CC2)c2ccccc2)cc1 | -65.9
41 | CN(C)CCNC(=O)c1ccccc1-c1ccccc1 | -1.88
42 | CC(=O)N1CCC2(CC1)CC(=O)c1cc(OCC(=O)NCc3ccc(C)cc3)ccc1O2 | -21.3
43 | CCOc1ccccc1N1CC(C(=O)N2CCOCC2)CC1=O (stereo not drawn) | 13.9
44 | CCN(C(=O)COC(=O)C1=COCCO1)c1ccccc1 | -2.33
45 | Cc1cccc(OCC(=O)Nc2ccc3c(c2)nc(CCN2CCC(C)CC2)n3C)c1 | -68.7
46 | CCOC(=O)c1c(-c2ccccc2)oc2ccc(O)c(CN3CCN(C)CC3)c12 | -23.5
47 | Cl.OC(COc1ccccc1F)CN1CCC(Cc2ccccc2)CC1 (stereo not drawn) | -76.2
48 | O=C(CN1CCN(C/C=C/c2ccccc2)CC1)Nc1ccccc1C(=O)NC1CC1 | -80.5
49 | COc1cc(NC(=O)CN2CCC(Cc3ccccc3)CC2)c(C)cc1[N+](=O)[O-] | 6.01
50 | Cc1cc(C)n(CCNC(=O)CC2C(=O)NCCN2Cc2ccccc2C(F)(F)F)n1 (stereo not drawn) | 8.81
51 | CCOC(=O)C1CCCc2c1[nH]c1c(C(=O)O)cccc21 (stereo not drawn) | 13.3
52 | COCCn1nnnc1C(c1ccc(OC)cc1)N1CCN(C(=O)c2ccco2)CC1.Cl (stereo not drawn) | -4.77
53 | Cc1nn(Cc2nnc(SCC(=O)Nc3ccc(Cl)cc3)n2C)c(C)c1[N+](=O)[O-] | -22.9
54 | CC1CCc2nc(NC(=O)CN3CCN(c4ccccc4)CC3)sc2C1 (stereo not drawn) | -6.29
55 | CN(Cc1ccccc1)Cc1c(O)ccc2ccccc12 | 7.65
56 | Cc1cc(/C=N/NC(N)=O)c(C)n1-c1ccc(F)cc1 | -2.06
57 | CN1CCN(c2nc(-c3ccccc3Cl)nc3ccccc23)CC1 | -73.8
